# Where “and” joins values, the source holds several entries; their conditions need not be identical. Equal entries are not always repeated. Records with an inconclusive call do not appear. A call without a number means that no potency is given here. Calls of active or inactive are those of the source. Calls come from the whole dose curve; as a rule, active = well fitted curve in the direction sought with a large enough effect; inconclusive = small, poorly fitted or top-dose-only effect, or another doubt; inactive = no such curve, though single readings can be large; an effect the other way counts as inactive or inconclusive.
# Experiments:
# [1] = Cell Viability - LYMP2-010 (AID 981); note: nearly all actives have a fitted effect of over 55% in size; note: potency is the fitted concentration of half-maximal effect
# Summary of the method: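 This 24 hr viability screen uses LYMP2-010 lymphoblastoid cells, quantifies ATP via luciferase luminescence, and derives AC50 from Hill fits of qHTS concentration-response data.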
# [2] = Cell Viability - LYMP2-012 (AID 982);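 note: cellular ATP by luciferase luminescence where a drop means cytotoxicity; cells exposed to compound for one day before reading; nearly all actives have a fitted effect of over 55% in size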; note: potency is the fitted concentration of half-maximal effect
# [3] = Cell Viability - LYMP2-014 (AID 983);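 note: cells exposed to compound for 24 h at 37 °C; nearly all actives have a fitted effect of over 50% in size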; note: potency is the fitted concentration of half-maximal effect
# Summary of the method: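 Quantitative HTS in lymphoblastoid cells: 24 hr compound exposure, then CellTiter-Glo ATP luminescence. Positive control was tetraoctylammonium bromide, 6.4pM to 92 uM.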
# [4] = Cell Viability - LYMP2-016 (AID 984); note: nearly all actives have a fitted effect of over 55% in size; note: potency is the fitted concentration of half-maximal effect
# Summary of the method: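 qHTS, 1536-well: 2500 LYMP2-016 cells/well, 5 hr 37 C, compound added, 24 hr 37 C, CellTiter-Glo 30 min RT, luminescence. Tetraoctylammonium bromide positive control. AC50 via Hill fit.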
# [5] = Cell Viability - LYMP2-018 (AID 985); note: nearly all actives have a fitted effect of over 50% in size; note: potency is the fitted concentration of half-maximal effect
# Summary of the method: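 In this qHTS viability assay, cells are treated for 24 hr and cellular ATP is quantified by luciferase-based luminescence, with tetraoctylammonium bromide as positive control.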
# [6] = Cell Viability - LYMP2-020 (AID 986);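 note: cells exposed to compound for 24 h at 37 °C; nearly all actives have a fitted effect of over 55% in size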; note: potency is the fitted concentration of half-maximal effect
# Summary of the method: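 Cells at 2500 per well receive a 24 hr compound exposure at 37 C. Viability is measured as ATP-dependent luciferase luminescence, with AC50 modeled from qHTS concentration-response curves.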
# [7] = Cell Viability - LYMP2-022 (AID 987); note: nearly all actives have a fitted effect of over 55% in size; note: potency is the fitted concentration of half-maximal effect
# Summary of the method: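 In this qHTS cytotoxicity screen, compound titrations were incubated 24 hr at 37 C with human lymphoblastoid cells in complete medium. Luciferase-based ATP luminescence provided the viability signal.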
# [8] = Cell Viability - LYMP2-024 (AID 988); note: nearly all actives have a fitted effect of over 60% in size; note: potency is the fitted concentration of half-maximal effect
# Summary of the method: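 Cells at 2500 per well received compound for 24 hr after a 5 hr settling period. Viability was scored by CellTiter-Glo luminescence, with AC50 from Hill fits.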
# [9] = Cell Viability - LYMP1-002 - Assay at 24 hr (AID 993); note: potency is the fitted concentration of half-maximal effect
# Summary of the method: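 Viability was judged from intracellular ATP using a luciferase read-out, following a 24-hour compound incubation at 37 C of lymphoblastoid cells seeded at 2500 per well. Concentration-response data were fitted to the Hill equation for AC50.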
# [10] = qHTS for differential inhibitors of proliferation of Plasmodium falciparum line 7G8 (AID 1815);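 note: potency is the fitted concentration of half-maximal effect; parasite growth measured after three days of incubation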
# [11] = qHTS for differential inhibitors of proliferation of Plasmodium falciparum line GB4 (AID 1816); details: Potency: Plasmodium falciparum GB4 proliferation inhibition;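 note: potency is the fitted concentration of half-maximal effect; parasite growth measured after 72 h incubation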
# [12] = qHTS for differential inhibitors of proliferation of Plasmodium falciparum line 3D7 (AID 1876); note: potency is the fitted concentration of half-maximal effect
# [13] = biological target: Alpha-galactosidase A (Homo sapiens) (UniProt P06280); experiment: Counterscreen for Glucocerebrosidase Inhibitors: qHTS Assay for Human alpha-Galactosidase at pH 4.5 (AID 992)
# Sequence of Alpha-galactosidase A (Homo sapiens) (P06280 whole entry, looked up): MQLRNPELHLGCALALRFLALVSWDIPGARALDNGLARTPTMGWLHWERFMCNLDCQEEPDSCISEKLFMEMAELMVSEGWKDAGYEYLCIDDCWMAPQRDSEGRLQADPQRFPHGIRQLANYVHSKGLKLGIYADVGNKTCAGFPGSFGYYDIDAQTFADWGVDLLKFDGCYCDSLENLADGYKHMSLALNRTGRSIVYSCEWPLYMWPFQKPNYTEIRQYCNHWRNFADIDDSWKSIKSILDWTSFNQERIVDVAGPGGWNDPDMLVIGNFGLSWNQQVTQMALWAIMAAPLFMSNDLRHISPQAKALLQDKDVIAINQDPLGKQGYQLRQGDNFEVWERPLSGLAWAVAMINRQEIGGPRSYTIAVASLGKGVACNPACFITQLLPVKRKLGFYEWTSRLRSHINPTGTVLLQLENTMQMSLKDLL
# Summary of the method: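 Fluorogenic 4-MU alpha-D-galactoside (80 uM) hydrolysis, 2 nM enzyme, pH 4.5 citrate buffer + 0.005% Tween-20; 20 min RT; NaOH/glycine pH 10 stop; Ex365/Em440. Compounds titrated 0.7 nM–77 uM; Hill-equation AC50.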
# [14] = biological target: alpha-glucosidase (Oryza sativa, rice) (UniProt Q653V4); experiment: Counterscreen for Glucocerebrosidase Inhibitors: qHTS Assay for Rice alpha-Glucosidase at pH 5.0 (AID 997)
# Summary of the method: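 Endpoint fluorogenic assay at pH 5.0: compounds (0.7 nM to 77 uM) titrated against 4 nM rice enzyme and 400 uM 4-MU-alpha-glucoside for 20 min at room temperature; NaOH/glycine stop, read ex 365/em 440 nm, Hill-fitted AC50.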
# [15] = biological target: Alpha-galactosidase (Coffea arabica) (UniProt Q42656); experiment: Counterscreen for Glucocerebrosidase Inhibitors: qHTS Assay for Coffee Bean alpha-Galactosidase at pH 5.9 (AID 998)
# Sequence of Alpha-galactosidase (Coffea arabica) (Q42656 whole entry, looked up): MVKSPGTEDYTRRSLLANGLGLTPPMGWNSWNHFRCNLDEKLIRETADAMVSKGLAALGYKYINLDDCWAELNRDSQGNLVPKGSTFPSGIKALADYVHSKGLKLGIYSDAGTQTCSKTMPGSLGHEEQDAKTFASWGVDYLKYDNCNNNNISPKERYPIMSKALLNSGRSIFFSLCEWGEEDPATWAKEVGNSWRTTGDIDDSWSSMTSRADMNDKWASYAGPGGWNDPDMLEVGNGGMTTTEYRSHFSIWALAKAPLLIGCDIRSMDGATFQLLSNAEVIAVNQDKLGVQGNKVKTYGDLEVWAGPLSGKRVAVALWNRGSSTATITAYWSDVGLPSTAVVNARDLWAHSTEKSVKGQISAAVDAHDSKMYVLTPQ
# Summary of the method: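 Enzyme 2 nM + cpd (0.7 nM–77 uM titration) + 4-MU-alpha-Gal 80 uM, pH 5.9 citrate/Tween-20, RT 20 min, NaOH/glycine stop pH 10, fluor 365/440. Normalized to no-enzyme and full-activity controls; Hill-fit AC50.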
# [16] = Counterscreen for APE1 Inhibitors: Fluorescent Dye Displacement Validation Assay (AID 1707)
# Summary of the method: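 Endpoint fluorescence read at 480 nm excitation / 540 nm emission; DNA-binding compounds lower signal by displacing 250 nM Thiazole Orange from 50 nM dsDNA containing a tetrahydrofuran abasic site, Tris-HCl pH7.5 buffer with NaCl and MgCl2.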
# [17] = biological target: Endonuclease 4 (Escherichia coli (strain K12)) (UniProt P0A6C1); experiment: Counterscreen for APE1 Inhibitors: qHTS Validation Assay for Inhibitors of Endonuclease IV (AID 1708)
# Summary of the method: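 Read-out: fluorescence rise (ex 525/em 598 nm) from incision of a TAMRA/BHQ-2 double-stranded THF abasic-site substrate (50 nM), measured kinetically; third-minus-first read difference gave reaction progress. Enzyme 2 nM.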
structure (smiles),measurement,setting,value
Clc1ccccc1Cl,Potency,[1],inactive
same,Potency,[2],inactive
same,Potency,[3],inactive
same,Potency,[4],inactive
same,Potency,[5],inactive
same,Potency,[6],inactive
same,Potency,[7],inactive
same,Potency,[8],inactive
same,Potency,[9],inactive
CCCCCCCCCCCCCC(=O)O[C@@H]1[C@@H](C)[C@@]2(O)[C@@H](C=C(CO)C[C@@]3(O)C(=O)C(C)=C[C@@H]23)C2C(C)(C)[C@@]21OC(C)=O (stereo not given in full),Potency,[10],5.62 µM (active)
same,Potency,[11],11.2 µM (active)
same,Potency,[12],10 µM (active)
[Cl-].[Cl-].[Hg+2],Potency,[1],316 nM (active)
same,Potency,[3],12.6 µM (active)
same,Potency,[5],5.01 µM (active)
same,Potency,[6],3.16 µM (active)
same,Potency,[8],398 nM (active)
same,Potency,[9],1.26 µM (active)
O=C(O)C(Cl)(Cl)Cl,Potency,[1],inactive
same,Potency,[2],inactive
same,Potency,[3],inactive
same,Potency,[4],inactive
same,Potency,[5],inactive
same,Potency,[6],inactive
same,Potency,[7],inactive
same,Potency,[8],inactive
same,Potency,[9],inactive
[O]=[Cr](=[O])([OH])[O][Cr](=[O])(=[O])[OH],Potency,[1],10 µM (active) and 7.94 µM (active)
same,Potency,[2],12.6 µM (active) and 15.8 µM (active) and 7.94 µM (active)
same,Potency,[3],12.6 µM (active) and 15.8 µM (active) and 10 µM (active)
same,Potency,[4],10 µM (active) and 12.6 µM (active)
same,Potency,[5],7.94 µM (active) and 12.6 µM (active)
same,Potency,[6],15.8 µM (active) and 10 µM (active)
same,Potency,[7],10 µM (active) and 12.6 µM (active) and 7.94 µM (active)
same,Potency,[8],12.6 µM (active) and 15.8 µM (active) and 10 µM (active)
same,Potency,[9],inactive
Clc1ccc(N2C[C@H]3CC[C@@H](C2)N3)nn1,outcome,[13],inactive
same,outcome,[14],inactive
same,outcome,[15],inactive
O=CC=O,Potency,[1],inactive
same,Potency,[2],inactive
same,Potency,[3],inactive
same,Potency,[4],inactive
same,Potency,[5],inactive
same,Potency,[6],inactive
same,Potency,[7],inactive
same,Potency,[8],inactive
same,Potency,[9],inactive
CCCN1CCc2cc(O)cc3c2[C@H]1Cc1ccc(O)c(O)c1-3,outcome,[13],inactive
same,outcome,[14],inactive
same,outcome,[15],inactive
CCn1cnc2c(Nc3cccc(Cl)c3)nc(N[C@@H]3CCCC[C@@H]3N)nc21,Potency,[16],inactive
same,Potency,[17],inactive
same,Potency,[10],3.16 µM (active)
same,Potency,[11],3.98 µM (active)
same,Potency,[12],2.82 µM (active)
C[C@H]1CCC[C@H](O)CCCCCc2cc(O)cc(O)c2C(=O)O1,Potency,[1],inactive
same,Potency,[2],inactive
same,Potency,[3],inactive
same,Potency,[4],inactive
same,Potency,[5],inactive
same,Potency,[6],inactive
same,Potency,[7],inactive
same,Potency,[8],inactive
same,Potency,[9],inactive

# — PubChem BioAssay (NCATS)
